Assay [1] has as its target Fibroblast growth factor receptor 4 (Homo sapiens) (UniProt P22455). As to conditions: at 1 µM.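 Further: reported figure is the averaged percent inhibition of FGFR4, from the GSK PKIS kinase screening panel.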
Assay [2] addresses Tyrosine-protein kinase Fgr (Homo sapiens) (UniProt P09769). The settings on record: at 0.1 µM.
Assay [3] has the same target. The settings on record: at 1 µM.
Assay [4] has as its target Vascular endothelial growth factor receptor 1 (Homo sapiens) (UniProt P17948). The settings on record: at 0.1 µM.
The target is the same in assay [5]. The settings on record: at 1 µM.
Assay [6] deals with Receptor-type tyrosine-protein kinase FLT3 (Homo sapiens) (UniProt P36888). As to conditions: at 0.1 µM.
Assay [7] shares this target. As to conditions: at 1 µM.
In assay [8] the test system is T1, Receptor-type tyrosine-protein kinase FLT3 (Homo sapiens), P36888 [D835Y].
T1 sequence (whole entry): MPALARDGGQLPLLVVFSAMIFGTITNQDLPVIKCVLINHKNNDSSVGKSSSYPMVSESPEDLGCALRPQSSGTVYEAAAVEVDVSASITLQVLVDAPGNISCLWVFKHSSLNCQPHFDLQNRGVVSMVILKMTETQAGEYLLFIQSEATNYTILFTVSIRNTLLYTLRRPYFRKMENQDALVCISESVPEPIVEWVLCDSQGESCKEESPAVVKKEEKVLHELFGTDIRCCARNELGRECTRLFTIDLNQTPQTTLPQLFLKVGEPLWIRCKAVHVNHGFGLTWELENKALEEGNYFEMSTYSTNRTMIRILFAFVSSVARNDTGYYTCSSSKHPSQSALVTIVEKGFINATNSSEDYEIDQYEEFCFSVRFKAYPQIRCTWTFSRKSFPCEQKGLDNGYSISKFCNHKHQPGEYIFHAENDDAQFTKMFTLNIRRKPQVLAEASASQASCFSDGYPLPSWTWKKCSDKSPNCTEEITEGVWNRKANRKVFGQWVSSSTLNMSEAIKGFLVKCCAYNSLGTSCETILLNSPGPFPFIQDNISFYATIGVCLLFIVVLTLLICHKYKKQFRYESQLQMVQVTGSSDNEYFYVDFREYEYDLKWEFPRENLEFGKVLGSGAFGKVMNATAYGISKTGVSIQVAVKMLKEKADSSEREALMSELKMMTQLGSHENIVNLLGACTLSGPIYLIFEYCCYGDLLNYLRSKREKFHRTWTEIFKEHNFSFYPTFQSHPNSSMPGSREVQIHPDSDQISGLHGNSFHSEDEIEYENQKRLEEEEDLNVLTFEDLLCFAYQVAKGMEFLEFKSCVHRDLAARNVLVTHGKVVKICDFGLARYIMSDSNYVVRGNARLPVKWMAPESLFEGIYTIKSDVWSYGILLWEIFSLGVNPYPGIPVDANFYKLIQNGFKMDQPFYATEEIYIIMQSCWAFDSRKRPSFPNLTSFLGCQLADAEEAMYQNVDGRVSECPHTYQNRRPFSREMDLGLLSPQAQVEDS
The settings on record: at 0.1 µM.

In assay [9] the target is Non-receptor tyrosine-protein kinase TYK2 (Homo sapiens) (UniProt P29597). As to conditions: at 1 µM.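 Further: values are mean percent inhibition of TYK2 kinase.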
Non-receptor tyrosine-protein kinase TYK2 (Homo sapiens), sequence (P29597 whole entry): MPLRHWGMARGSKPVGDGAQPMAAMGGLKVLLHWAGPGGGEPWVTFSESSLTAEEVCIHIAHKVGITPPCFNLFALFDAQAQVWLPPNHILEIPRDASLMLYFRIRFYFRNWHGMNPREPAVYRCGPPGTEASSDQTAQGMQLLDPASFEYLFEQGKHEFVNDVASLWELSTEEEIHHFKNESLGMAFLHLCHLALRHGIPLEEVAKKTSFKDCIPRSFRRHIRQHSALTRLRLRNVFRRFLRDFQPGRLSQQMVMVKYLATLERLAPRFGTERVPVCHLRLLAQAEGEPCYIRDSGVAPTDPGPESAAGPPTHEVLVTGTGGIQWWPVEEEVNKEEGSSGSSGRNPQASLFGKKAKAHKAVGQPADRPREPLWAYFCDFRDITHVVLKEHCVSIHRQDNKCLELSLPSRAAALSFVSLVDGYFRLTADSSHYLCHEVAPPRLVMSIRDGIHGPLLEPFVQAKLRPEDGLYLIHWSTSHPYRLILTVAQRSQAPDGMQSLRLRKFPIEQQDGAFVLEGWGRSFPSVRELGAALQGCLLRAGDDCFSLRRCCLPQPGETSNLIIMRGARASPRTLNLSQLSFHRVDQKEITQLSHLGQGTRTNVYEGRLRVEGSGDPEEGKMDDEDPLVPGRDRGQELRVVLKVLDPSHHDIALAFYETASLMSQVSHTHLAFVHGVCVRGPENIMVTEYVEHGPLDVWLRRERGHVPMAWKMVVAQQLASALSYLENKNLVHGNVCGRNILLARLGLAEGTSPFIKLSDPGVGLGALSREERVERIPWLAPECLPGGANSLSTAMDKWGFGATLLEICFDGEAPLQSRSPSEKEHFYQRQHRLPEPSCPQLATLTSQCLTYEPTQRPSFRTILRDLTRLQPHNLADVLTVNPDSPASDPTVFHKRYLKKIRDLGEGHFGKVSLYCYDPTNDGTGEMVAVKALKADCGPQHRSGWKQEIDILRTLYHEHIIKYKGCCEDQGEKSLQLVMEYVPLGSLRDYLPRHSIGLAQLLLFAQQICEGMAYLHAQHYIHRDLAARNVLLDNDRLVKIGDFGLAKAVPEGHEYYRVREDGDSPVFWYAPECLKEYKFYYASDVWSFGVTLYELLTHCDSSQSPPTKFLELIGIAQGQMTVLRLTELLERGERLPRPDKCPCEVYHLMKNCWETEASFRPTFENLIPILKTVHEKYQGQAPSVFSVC
In assay [10] the target is T2, Tyrosine-protein kinase receptor TYRO3 (Homo sapiens) (UniProt Q06418).
T2 sequence (whole entry): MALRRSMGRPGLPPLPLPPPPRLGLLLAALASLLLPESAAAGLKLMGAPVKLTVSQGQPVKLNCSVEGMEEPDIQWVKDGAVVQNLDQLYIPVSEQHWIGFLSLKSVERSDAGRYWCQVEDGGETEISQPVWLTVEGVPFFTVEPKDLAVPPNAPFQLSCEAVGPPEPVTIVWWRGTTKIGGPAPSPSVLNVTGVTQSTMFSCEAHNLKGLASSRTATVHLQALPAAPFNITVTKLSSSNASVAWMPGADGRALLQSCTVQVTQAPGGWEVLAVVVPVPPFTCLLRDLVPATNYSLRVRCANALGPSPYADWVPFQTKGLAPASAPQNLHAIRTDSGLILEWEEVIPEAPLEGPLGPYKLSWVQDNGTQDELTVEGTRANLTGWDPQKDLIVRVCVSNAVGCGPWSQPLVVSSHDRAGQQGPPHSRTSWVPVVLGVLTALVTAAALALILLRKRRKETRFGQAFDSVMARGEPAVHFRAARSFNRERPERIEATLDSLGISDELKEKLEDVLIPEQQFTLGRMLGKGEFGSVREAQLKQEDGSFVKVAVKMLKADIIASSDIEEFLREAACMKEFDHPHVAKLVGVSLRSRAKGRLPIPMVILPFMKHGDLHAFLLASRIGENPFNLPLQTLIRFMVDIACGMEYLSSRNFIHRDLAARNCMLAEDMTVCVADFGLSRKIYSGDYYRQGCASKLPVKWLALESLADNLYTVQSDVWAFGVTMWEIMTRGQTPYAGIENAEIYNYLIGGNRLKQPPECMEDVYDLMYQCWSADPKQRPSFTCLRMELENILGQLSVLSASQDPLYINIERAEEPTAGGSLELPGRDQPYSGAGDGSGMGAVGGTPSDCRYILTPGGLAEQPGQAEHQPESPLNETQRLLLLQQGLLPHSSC
The settings on record: at 0.1 µM.

The target in assay [11] is T2, Tyrosine-protein kinase receptor TYRO3 (Homo sapiens). As to conditions: at 1 µM.
Assay [12] addresses Tyrosine-protein kinase Yes (Homo sapiens) (UniProt P07947). As to conditions: at 0.1 µM.
The target is the same in assay [13]. The settings on record: at 1 µM.
Assay [14] concerns the target T3, Tyrosine-protein kinase ZAP-70 (Homo sapiens) (UniProt P43403).
T3 sequence (whole entry): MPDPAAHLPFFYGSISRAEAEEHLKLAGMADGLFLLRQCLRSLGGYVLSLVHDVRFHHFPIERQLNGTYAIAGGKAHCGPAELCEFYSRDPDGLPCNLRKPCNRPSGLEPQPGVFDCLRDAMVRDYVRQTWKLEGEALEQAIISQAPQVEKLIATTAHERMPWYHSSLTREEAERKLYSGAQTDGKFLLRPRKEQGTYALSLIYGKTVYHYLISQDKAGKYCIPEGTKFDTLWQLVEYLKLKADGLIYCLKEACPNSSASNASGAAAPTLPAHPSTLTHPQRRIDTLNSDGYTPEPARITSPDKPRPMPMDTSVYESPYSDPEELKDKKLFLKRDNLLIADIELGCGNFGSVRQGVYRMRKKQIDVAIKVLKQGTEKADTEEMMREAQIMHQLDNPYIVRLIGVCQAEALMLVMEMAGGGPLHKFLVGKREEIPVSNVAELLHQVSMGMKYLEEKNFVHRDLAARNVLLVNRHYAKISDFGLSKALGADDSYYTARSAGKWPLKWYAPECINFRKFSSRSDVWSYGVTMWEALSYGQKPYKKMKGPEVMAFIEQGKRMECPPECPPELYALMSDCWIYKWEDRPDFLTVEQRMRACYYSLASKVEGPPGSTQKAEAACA
As to conditions: at 0.1 µM.

In assay [15] the target is T3, Tyrosine-protein kinase ZAP-70 (Homo sapiens). As to conditions: at 1 µM.
Assay [16] concerns the target Serine/threonine-protein kinase B-raf (Homo sapiens) (UniProt P15056). As to conditions: at 0.1 µM.
Assay [17] has the same target. The settings on record: at 1 µM.
Assay [18] relates to Serine/threonine-protein kinase B-raf (Homo sapiens), P15056 [V600E]. As to conditions: at 0.1 µM.
Assay [19] has the same test system. The settings on record: at 1 µM.
Assay [20] addresses RAF proto-oncogene serine/threonine-protein kinase (Homo sapiens) (UniProt P04049). The settings on record: at 0.1 µM.

From ChEMBL document CHEMBL1961873, “Compounds: GSK PKIS; Assays: Nanosyn kinase panel” (2012) come the findings set out here.

As usually defined, the inhibition is the drop in the measured response relative to a control, in per cent.

RAF proto-oncogene serine/threonine-protein kinase (Homo sapiens), sequence (P04049 whole entry): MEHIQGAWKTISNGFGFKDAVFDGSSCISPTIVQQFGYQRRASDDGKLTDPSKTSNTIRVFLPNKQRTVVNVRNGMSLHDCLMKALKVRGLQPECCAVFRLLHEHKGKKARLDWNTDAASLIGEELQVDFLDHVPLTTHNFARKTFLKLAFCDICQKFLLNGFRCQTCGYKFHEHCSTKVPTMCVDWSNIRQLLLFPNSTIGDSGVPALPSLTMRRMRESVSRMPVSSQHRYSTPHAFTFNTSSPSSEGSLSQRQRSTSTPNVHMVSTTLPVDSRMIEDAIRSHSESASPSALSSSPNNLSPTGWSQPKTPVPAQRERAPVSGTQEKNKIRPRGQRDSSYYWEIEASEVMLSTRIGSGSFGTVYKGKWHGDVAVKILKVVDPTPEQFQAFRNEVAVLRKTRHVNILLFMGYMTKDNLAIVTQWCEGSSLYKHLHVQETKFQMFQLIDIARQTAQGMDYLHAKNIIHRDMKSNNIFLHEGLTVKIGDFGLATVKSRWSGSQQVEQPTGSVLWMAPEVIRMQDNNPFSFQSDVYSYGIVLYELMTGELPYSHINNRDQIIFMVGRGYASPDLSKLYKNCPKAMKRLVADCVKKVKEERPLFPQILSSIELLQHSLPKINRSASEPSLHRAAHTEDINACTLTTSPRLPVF
Tyrosine-protein kinase Fgr (Homo sapiens), sequence (P09769 2-529 limits assumed): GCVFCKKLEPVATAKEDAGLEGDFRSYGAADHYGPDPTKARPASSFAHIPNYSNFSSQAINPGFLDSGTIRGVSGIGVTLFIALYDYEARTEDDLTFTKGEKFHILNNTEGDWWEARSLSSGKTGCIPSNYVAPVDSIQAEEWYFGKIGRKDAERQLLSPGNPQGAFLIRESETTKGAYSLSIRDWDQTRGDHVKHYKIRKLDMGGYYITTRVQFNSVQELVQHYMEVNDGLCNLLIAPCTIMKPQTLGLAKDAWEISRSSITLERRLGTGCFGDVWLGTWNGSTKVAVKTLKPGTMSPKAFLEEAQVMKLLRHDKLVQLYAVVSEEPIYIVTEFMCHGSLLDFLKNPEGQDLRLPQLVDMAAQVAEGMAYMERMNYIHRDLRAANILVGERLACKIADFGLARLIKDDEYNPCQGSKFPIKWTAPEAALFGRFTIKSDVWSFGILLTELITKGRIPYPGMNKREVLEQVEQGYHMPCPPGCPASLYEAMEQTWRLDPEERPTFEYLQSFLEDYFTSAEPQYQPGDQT
Fibroblast growth factor receptor 4 (Homo sapiens), sequence (P22455 22-802 limits assumed): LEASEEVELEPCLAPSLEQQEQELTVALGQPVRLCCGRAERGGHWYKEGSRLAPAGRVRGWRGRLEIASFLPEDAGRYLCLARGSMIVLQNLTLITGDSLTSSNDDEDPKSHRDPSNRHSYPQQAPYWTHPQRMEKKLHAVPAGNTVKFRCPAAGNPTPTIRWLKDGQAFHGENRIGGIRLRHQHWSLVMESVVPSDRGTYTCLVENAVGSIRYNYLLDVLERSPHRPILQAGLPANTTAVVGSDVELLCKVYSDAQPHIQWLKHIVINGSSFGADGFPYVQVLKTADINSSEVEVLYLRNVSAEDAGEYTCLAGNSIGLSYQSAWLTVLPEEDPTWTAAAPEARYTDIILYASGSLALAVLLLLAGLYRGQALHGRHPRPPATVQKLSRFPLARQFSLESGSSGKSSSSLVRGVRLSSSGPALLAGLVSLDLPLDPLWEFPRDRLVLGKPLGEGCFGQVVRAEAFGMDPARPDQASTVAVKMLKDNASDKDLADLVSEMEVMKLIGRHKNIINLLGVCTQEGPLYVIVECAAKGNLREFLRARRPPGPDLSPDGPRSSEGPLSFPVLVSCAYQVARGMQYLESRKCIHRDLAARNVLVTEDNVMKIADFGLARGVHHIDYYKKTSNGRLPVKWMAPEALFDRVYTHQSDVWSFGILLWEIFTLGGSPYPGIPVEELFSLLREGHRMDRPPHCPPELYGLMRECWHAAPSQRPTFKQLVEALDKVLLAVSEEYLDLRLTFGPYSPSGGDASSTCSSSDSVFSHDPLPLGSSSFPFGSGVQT
Vascular endothelial growth factor receptor 1 (Homo sapiens), sequence (P17948 whole entry): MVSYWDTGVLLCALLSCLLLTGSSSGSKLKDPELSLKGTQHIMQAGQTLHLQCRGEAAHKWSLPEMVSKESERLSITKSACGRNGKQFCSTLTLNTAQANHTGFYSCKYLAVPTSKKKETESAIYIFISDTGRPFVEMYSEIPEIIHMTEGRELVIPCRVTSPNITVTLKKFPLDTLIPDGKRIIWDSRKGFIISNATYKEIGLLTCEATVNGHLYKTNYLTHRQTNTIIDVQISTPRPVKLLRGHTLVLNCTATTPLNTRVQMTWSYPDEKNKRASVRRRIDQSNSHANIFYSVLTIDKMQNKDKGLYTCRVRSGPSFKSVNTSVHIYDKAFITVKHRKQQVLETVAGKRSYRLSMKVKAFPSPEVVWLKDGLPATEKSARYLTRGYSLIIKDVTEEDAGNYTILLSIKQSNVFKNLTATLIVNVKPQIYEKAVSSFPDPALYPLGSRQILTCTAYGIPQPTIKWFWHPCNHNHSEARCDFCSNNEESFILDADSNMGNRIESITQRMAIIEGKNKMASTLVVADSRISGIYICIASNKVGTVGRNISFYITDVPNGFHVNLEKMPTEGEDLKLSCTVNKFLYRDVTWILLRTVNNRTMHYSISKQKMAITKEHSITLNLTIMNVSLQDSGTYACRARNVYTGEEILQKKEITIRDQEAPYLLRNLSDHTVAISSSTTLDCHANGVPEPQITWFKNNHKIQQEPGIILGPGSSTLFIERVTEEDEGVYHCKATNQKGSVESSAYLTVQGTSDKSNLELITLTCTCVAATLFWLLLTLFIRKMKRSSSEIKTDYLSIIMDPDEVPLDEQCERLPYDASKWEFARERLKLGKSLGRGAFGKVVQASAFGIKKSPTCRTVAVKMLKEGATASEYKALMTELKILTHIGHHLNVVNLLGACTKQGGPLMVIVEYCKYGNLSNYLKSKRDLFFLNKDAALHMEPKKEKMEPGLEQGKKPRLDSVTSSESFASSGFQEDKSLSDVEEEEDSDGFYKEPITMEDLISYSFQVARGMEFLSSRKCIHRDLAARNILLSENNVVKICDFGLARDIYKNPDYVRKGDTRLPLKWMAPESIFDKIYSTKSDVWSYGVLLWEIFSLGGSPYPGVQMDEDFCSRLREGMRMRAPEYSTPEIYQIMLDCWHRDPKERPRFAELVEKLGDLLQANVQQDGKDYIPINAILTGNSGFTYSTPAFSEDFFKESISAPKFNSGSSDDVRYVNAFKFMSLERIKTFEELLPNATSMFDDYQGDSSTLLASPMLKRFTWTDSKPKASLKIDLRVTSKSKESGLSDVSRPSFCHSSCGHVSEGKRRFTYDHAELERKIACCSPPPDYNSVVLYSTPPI
Tyrosine-protein kinase Yes (Homo sapiens), sequence (P07947 2-543 limits assumed): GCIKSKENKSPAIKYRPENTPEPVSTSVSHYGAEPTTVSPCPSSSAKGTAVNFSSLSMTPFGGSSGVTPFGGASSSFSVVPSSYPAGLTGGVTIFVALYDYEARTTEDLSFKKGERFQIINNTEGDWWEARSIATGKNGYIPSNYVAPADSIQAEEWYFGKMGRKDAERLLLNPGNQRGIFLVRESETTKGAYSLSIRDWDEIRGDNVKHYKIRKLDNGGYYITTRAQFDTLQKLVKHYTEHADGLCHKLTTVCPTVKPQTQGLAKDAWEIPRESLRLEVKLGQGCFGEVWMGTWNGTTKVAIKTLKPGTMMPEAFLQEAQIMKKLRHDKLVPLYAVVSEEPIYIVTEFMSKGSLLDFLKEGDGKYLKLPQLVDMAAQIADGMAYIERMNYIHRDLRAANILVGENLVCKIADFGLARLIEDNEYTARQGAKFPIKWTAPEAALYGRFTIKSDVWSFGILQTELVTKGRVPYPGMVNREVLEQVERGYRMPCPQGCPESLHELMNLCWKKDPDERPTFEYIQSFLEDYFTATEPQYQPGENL

Regarding `COc1cccc(-n2ncc3c(N/N=C/c4ccc(F)cc4)ncnc32)c1`, the inhibition in [1] came to 2.78%; in assay [2] it was 11.4%; in [3], 29.7%; in [4], 2.07%; in assay [5], 3.41%; in [6] it was 3.58%. Moreover, the inhibition in assay [7] was 7.87%; in [8], 0.24%; in assay [9], -1.74%; in assay [10] it was 5%; in assay [11] it was 9.33%; in [12] it was 5.87%. The inhibition in [13] turned out to be 25.1%; in assay [14], 2.73%; in assay [15], 2.54%; in [16], 7.43%; in assay [17], 8.16%; in [18] it was 5.77%. The figures for the inhibition in [19] and in assay [20] were 7.05% and 0.27%, respectively.
Regarding `CNC(=O)c1cccc(C#Cc2cncnc2Nc2ccc(OCc3cccc(F)c3)c(Cl)c2)c1`, the inhibition is 1.45% in assay [1]; 4.48% in [2]; 6.13% in [3]; 1.95% in assay [4]; 1.32% in assay [5]; 1.74% in assay [6]. The inhibition in assay [7] turned out to be 3.22%; in assay [8], 1.13%; in assay [9], 0.07%; in assay [10], 3.38%; in [11], 1.74%; in assay [12], 2.71%. The inhibition in assay [13] was 4.41%; in assay [14] it was 2.49%; in [15] it was -0.96%; in assay [16], 0.05%; in assay [17], 2.22%; in assay [18], 0.09%. Besides, the inhibition in assay [19] was 1.59%; in assay [20], 2.66%.
In the case of `COc1cc2ncn(-c3cc(OCc4ccccc4C(F)(F)F)c(C(=O)N(C)C)s3)c2cc1OC`, the inhibition in assay [1] was 2.15%; in assay [2], 0.95%; in assay [3] it was 6.42%; in assay [4], -0.21%; in assay [5] it was 6.59%; in assay [6] it was -1.41%. Besides, the inhibition in assay [7] is 0.81%; in [8], -1.94%; in assay [9] it was 1.47%; in assay [10], 0.67%; in assay [11] it was 2%; in assay [12] it was 0.64%. Also, the inhibition in [13] is 6.88%; in assay [14] it was 1.79%; in assay [15], 1.15%; in assay [16] it was -0.22%; in assay [17] it was 1.2%; in assay [18], -0.77%. The inhibition in assay [19] was 2.51%; in assay [20], 0.38%.
As to `CCn1c(-c2nonc2N)nc2ccccc21`, the inhibition is -0.03% in [1]; 2.86% in [2]; 4.31% in [3]; 2.69% in assay [4]; 0.59% in [5]; 0.25% in assay [6]. Moreover, the inhibition in assay [7] is 0.31%; in [8] it was 3.23%; in [9], -0.21%; in assay [10] it was 1.05%; in assay [11], 0.63%; in assay [12], -0.03%. The inhibition in [13] was -1.08%; in assay [14], 1%; in [15], -0.17%; in [16], 3.74%; in assay [17], 4.94%; in assay [18] it was 3.64%. Further, the inhibition in assay [19] stood at 4.52%; in assay [20] it was 2.9%.
For `CC(C)(CO)CNC(=O)c1ccc2c(c1)/C(=N/Nc1ccc(S(N)(=O)=O)cc1)C(=O)N2`, the inhibition in [1] was -0.62%; in assay [2], 3.82%; in assay [3] it was 22.2%; in [4], -1.72%; in assay [5] it was 11.1%; in assay [6], 0.08%. Further, the inhibition in assay [7] is 6.23%; in [8] it was 1.72%; in assay [9], 4.08%; in assay [10], -0.65%; in [11], 5.36%; in [12] it was 1.79%. In addition, the inhibition in [13] was 16.9%; in assay [14] it was -3.15%; in assay [15], 0.33%; in [16] it was 5.62%; in assay [17], 43.5%; in assay [18], 7.49%. Also, the inhibition in assay [19] was 44.1%; in assay [20] it was -0.32%.
Turning to `COc1cc2c(cc1Nc1nc(Nc3ccsc3C(N)=O)c3cc[nH]c3n1)N(C(=O)CN(C)C)CCC2(C)C`, the inhibition in assay [1] is 4.78%; in [2], 1.11%; in [3], 6.75%; in assay [4], 1.44%; in [5], 1.83%; in assay [6], 4.2%. Also, the inhibition in assay [7] is 13%; in assay [8] it was 0.35%; in [9], -1.34%; in [10] it was 3.88%; in assay [11], 18.6%; in assay [12], 2.57%. For the same compound, the inhibition in assay [13] was found to be 0.61%; in [14] it was 2.36%; in assay [15] it was 14.9%; in assay [16], 6.5%; in [17], 14.9%; in assay [18], 7.15%. Moreover, the inhibition in assay [19] was determined as 14%; in [20], 1.55%.
